# Source: the supplement of paper PMC10646978
# ± gives the standard deviation.
# Key:
# Conditions in all cases: modulator concentration 10 µM
# [1] = tested on: RAW-Dual (murine macrophage reporter line); experiment: NF-kB reporter (SEAP) activity fold change vs agonist alone; higher = enhanced NF-kB activity
# Method in brief: (§1)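 In 384-well plates holding 50 000 RAW-Dual murine macrophage reporter cells per well, compound at 10 μM final was pre-incubated for 1 hour at 37 °C, after which a PRR agonist was added overnight. Supernatant SEAP read with QUANTI-Blue at 620 nm absorbance reported NF-κB, and Lucia luciferase read with QUANTI-Luc luminescence reported IRF. Fold change values come from dividing each reporter signal by the mean of agonist-only control wells on the same plate, averaged over replicate plates with propagated errors.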
# [2] = tested on: RAW-Dual (murine macrophage reporter line); experiment: IRF reporter (Lucia luciferase) activity fold change vs agonist alone; higher = enhanced IRF activity
# Method in brief: as §1
# [3] = tested on: RAW-Dual (murine macrophage reporter line); experiment: viability score (confluency relative to resting cells, overnight) (fraction); higher = more viable, active = viable (0.7 or more)
# Method in brief: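 Overnight exposure to 10 μM final compound was carried out on RAW-Dual macrophages in 384-well plates. IncuCyte software generated two confluency masks over all wells imaged with IncuCyte. The viability score gives confluency in relation to resting cells. A compound met the cutoff if each mask exceeded 70% of resting cells.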
# [4] = agonist: CpG ODN 1826 0.5 ug/mL
Structure (SMILES),"NF-kB reporter [1, 4]",NF-kB reporter ([1]; agonist: LPS 0.1 ug/mL),NF-kB reporter ([1]; agonist: MPLA […]),IRF reporter ([2]; agonist: 3'3'-cGAMP 10 ug/mL),IRF reporter ([2]; agonist: LPS 0.1 ug/mL),IRF reporter ([2]; agonist: MPLA […]),viability score [3]
Cc1ccc(S(=O)(=O)O)cc1.NC(=O)c1cccc2cn(-c3ccc([C@@H]4CCCNC4)cc3)nc12,0.0798 ± 0.0034,0.142 ± 0.017,0.372 ± 0.027,0.041 ± 0.0076,0.0678 ± 0.01,0.0808 ± 0.016,0.881 (active)
O=C(NCCN1CCN(c2ccc(Cl)cc2)CC1)c1ccno1,0.933 ± 0.071,0.992 ± 0.082,2 ± 0.72,1.01 ± 0.05,1.24 ± 0.26,1.36 ± 0.49,0.96 (active)
CC1CN(Cc2ccccn2)CCC1=O (stereo not drawn),0.988 ± 0.11,0.993 ± 0.064,1.03 ± 0.062,0.978 ± 0.027,1.58 ± 0.23,1.17 ± 0.12,1.01 (active)
Cc1c(NC(=S)NC(=O)c2ccccc2[N+](=O)[O-])cccc1-c1nc2ccccc2s1,1.09 ± 0.087,1.07 ± 0.073,0.933 ± 0.064,0.88 ± 0.021,1.47 ± 0.2,1.07 ± 0.2,1.02 (active)
CN1CCN(c2c(F)cc3c(=O)c(C(=O)O)cn4c3c2OCN4C)CC1,1.2 ± 0.34,1.09 ± 0.093,0.971 ± 0.099,0.958 ± 0.039,1.26 ± 0.15,1.25 ± 0.12,0.995 (active)
COc1cc(C=C2SC(=S)NC2=O)ccc1OCCC(C)C,0.847 ± 0.074,0.969 ± 0.049,1.09 ± 0.11,1.03 ± 0.047,1.43 ± 0.12,1.61 ± 0.2,1 (active)
Cc1cc(OCC(=O)NN=Cc2ccc(O)c([N+](=O)[O-])c2)ccc1Cl,1.03 ± 0.29,1.04 ± 0.092,1.02 ± 0.093,1 ± 0.041,1.08 ± 0.2,1.13 ± 0.13,0.998 (active)
CC1C(C#N)=C(N)OC2=C1C(=O)CC(C)(C)C2 (stereo not drawn),1.01 ± 0.083,0.965 ± 0.12,0.96 ± 0.09,0.917 ± 0.072,1.28 ± 0.23,1.47 ± 0.35,1.02 (active)
N#Cc1c(N=Cc2ccc(O)cc2)sc2c1CCCC2,0.688 ± 0.055,0.94 ± 0.069,0.979 ± 0.11,0.713 ± 0.049,1.17 ± 0.22,1.23 ± 0.24,0.997 (active)
O=C(NC(=S)NNc1ccccc1)c1cc2ccccc2oc1=O,1.08 ± 0.23,1.16 ± 0.15,1.03 ± 0.11,0.861 ± 0.022,1.23 ± 0.16,1.12 ± 0.2,0.999 (active)
CCOC(=O)C1=C(C)N(c2ccc(OC)cc2)C(=O)C1=Cc1ccc(C(C)C)cc1,0.903 ± 0.067,1.01 ± 0.083,0.804 ± 0.1,0.883 ± 0.03,1.36 ± 0.21,1.33 ± 0.12,0.997 (active)
O=C1CCC(=O)N1CC(O)Cn1c2ccc(Cl)cc2c2cc(Cl)ccc21 (stereo not drawn),0.671 ± 0.035,0.816 ± 0.065,0.896 ± 0.05,0.839 ± 0.04,1.24 ± 0.25,1.19 ± 0.39,0.922 (active)
O=C1c2ccc(-c3ccc4c(c3)C(=O)N(CCO)C4=O)cc2C(=O)N1CCO,0.94 ± 0.078,1.03 ± 0.063,0.912 ± 0.1,0.934 ± 0.048,1.33 ± 0.09,1.24 ± 0.3,1 (active)
CC1CCc2c(N3CCC(O)CC3)c(F)cc3c(=O)c(C(=O)O)cn1c23 (stereo not drawn),0.975 ± 0.091,0.889 ± 0.051,0.992 ± 0.051,1.03 ± 0.077,0.897 ± 0.046,0.946 ± 0.11,0.995 (active)
C[C@]1(O)C[C@@H](c2nc(-c3ccc4ccc(-c5ccccc5)nc4c3)c3c(N)nccn32)C1,0.797 ± 0.04,1.26 ± 0.1,0.899 ± 0.08,0.593 ± 0.055,0.971 ± 0.072,0.958 ± 0.17,1 (active)
Cc1nnc(NC(=O)CSc2nc3ccccc3[nH]2)s1,1.11 ± 0.094,1.01 ± 0.073,0.954 ± 0.078,1.14 ± 0.22,1.01 ± 0.13,1.05 ± 0.2,0.995 (active)
COc1ccc(N(CC(=O)Nc2ccccc2C(F)(F)F)S(C)(=O)=O)cc1Cl,0.96 ± 0.075,1.02 ± 0.097,0.979 ± 0.045,0.961 ± 0.17,1.02 ± 0.045,1.02 ± 0.19,1 (active)
O=C(CSc1ncnc2c(-c3ccccc3)c[nH]c12)NCc1ccc(Cl)cc1,1.18 ± 0.059,1.13 ± 0.089,0.796 ± 0.035,1.25 ± 0.064,1.18 ± 0.093,1.24 ± 0.26,0.99 (active)
COc1ccc(CNCc2cccc3ccccc23)c(OC)c1,0.108 ± 0.013,0.586 ± 0.065,0.607 ± 0.063,0.968 ± 0.076,1.21 ± 0.12,1.36 ± 0.22,0.354 (inactive)
C[C@H](Nc1ncnc2[nH]cnc12)c1cc2cccc(Cl)c2c(=O)n1-c1ccccc1,0.557 ± 0.042,0.808 ± 0.054,0.859 ± 0.024,0.728 ± 0.041,0.991 ± 0.095,1.1 ± 0.093,0.906 (active)
CCn1nccc1C(=O)N1CCN(S(C)(=O)=O)CC1,1.02 ± 0.066,0.929 ± 0.092,0.991 ± 0.028,1.01 ± 0.069,0.994 ± 0.061,0.847 ± 0.13,1 (active)
COc1cc(C(C)=O)ccc1OCCCN1CCC(c2noc3cc(F)ccc23)CC1,0.986 ± 0.15,1.17 ± 0.31,0.924 ± 0.056,0.834 ± 0.027,1.19 ± 0.2,1.12 ± 0.11,0.991 (active)
Br.O=S(=O)(c1ccc(-c2csc(Nc3ccc(Cl)cc3)n2)cc1)N1CCOCC1,0.997 ± 0.09,1.09 ± 0.071,1.09 ± 0.038,0.907 ± 0.17,1.11 ± 0.046,1.06 ± 0.1,0.995 (active)
Fc1ccc(CN2CCc3c([nH]c4ccccc34)C2)cc1,0.756 ± 0.07,0.707 ± 0.059,1.4 ± 0.12,0.64 ± 0.039,0.974 ± 0.091,2.77 ± 0.34,0.126 (inactive)
